MBNL1-CUG inh: inhibitors of human MBNL1 binding to CUG repeat RNA | Potency, µM (series often up to 57.5 µM), most hits filed as inhibitors | hit rate 0.036% among 280,000 | Q9NR56 | TR-FRET MBNL1-His/biotin-(CUG)12 binding, 665/545 ratio | AID 2675; active = well fitted inhibition curve with a large enough effect in the signal ratio, with a control signal flat, not every such curve was filed as active; inconclusive = small, poorly fitted or top-dose-only effect, or effect the other way, or a change in a side signal; inactive = no such curve, though single readings can be large or run the other way; the % refers to the signal ratio
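Compounds (final 92 nM to 58 uM) are added to His-tagged MBNL1 and biotin-(CUG)12, then terbium anti-His antibody and streptavidin-XL665 (5 nM final). After 60 min at room temperature, the 665/545 nm ratio is read.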
Epigenetic reg: regulators of epigenetic silencing causing reporter derepression in mouse cells; murine LDR cells, GFP reporter derepression, 30 h; Potency, µM (series often up to 53.9 µM), usual class: activators; hit rate 0.2% among 280,000; AID 1865; note: nearly all actives have a fitted effect of over 60% in size
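Derepression of a silenced CMV-GFP reporter in murine LDR cells is scored by enumerating GFP-positive cells with a laser-scanning microplate cytometer after 30 hours of treatment at 37 C.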
CBFb-RUNX1 inh: CBF-beta/RUNX1 interaction disruption. Q01196+Q13951. AlphaScreen CBFb-His/RUNX1-biotin binding, biochemical. Potency, µM (highest dose often 59.8 µM), hits mostly inhibitors. 230,000 tested, under 10 active. AID 1477
Target sequence (Q01196 whole entry, looked up): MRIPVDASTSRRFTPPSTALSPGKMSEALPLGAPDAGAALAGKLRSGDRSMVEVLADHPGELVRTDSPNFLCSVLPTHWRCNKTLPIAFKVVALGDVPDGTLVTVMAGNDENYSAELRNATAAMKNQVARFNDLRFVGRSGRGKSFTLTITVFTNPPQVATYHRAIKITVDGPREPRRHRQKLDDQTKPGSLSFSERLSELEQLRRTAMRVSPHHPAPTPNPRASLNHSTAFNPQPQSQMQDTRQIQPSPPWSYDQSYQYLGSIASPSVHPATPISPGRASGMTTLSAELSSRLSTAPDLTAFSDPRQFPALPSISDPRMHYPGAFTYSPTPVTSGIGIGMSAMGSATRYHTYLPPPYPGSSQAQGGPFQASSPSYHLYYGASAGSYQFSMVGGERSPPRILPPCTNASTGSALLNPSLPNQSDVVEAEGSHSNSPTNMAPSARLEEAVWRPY
Target sequence (Q13951 whole entry, looked up): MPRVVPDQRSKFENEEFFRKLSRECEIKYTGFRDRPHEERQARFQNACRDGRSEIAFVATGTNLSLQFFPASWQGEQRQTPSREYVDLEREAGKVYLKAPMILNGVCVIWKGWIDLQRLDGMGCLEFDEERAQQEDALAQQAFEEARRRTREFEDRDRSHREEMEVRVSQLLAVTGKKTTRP
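Room-temperature protein-protein interaction test with 30 nM each of His-tagged CBF-beta and biotinylated RUNX1, 15 min with compound, then 90 min with nickel plus streptavidin beads. Signal read in AlphaScreen mode.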
TRHR ag: activates the human TRH receptor. TRHR cells, calcium flux fluo-8, FDSS agonist mode. activation, % at 2 µM. hit rate 0.18% among 360,000. AID 493084; in the data active = activation above about 30%
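TRHR-expressing cells loaded with fluo-8 calcium dye; 23 nL library compound pin-transferred, kinetic FDSS fluorescence (Ex 480/Em 530) recorded about 180 s for agonist-induced calcium release, before a 10 nM TRH EC20 addition for potentiator mode.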
TRHR enhancer: allosterically enhances the human TRH receptor. TRHR cells, fluo-8 calcium fluorescence, EC20 TRH enhancement. enhancement, % at 2 µM. AID 493056. hit rate 0.66% among 360,000; in the data active = enhancement above about 30%
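Enhancer read-out: after compound pinning and an initial kinetic agonist-mode read, an EC20 of TRH (10 nM final) was injected and fluo-8 calcium signal (Ex 480/Em 530) followed at 1 s/cycle for 100 cycles in TRHR-expressing cells.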
IL2 activator: activates IL-2 in a cell-based reporter assay; IL-2 activation reporter assay, cell-based qHTS; stimulated with anti-CD3/CD4/CD28 beads; in transgenic mouse T cells; hit rate 0.065% among 360,000; activation, % (series mostly up to about 46 µM); in the data active = activation above about 50%; inconclusive = mostly about 30% to 49%
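Unstimulated transgenic mouse T cells, 750 per well, received compound and, after 60 minutes, anti-CD3/anti-CD4 bead plus anti-CD28 stimulation. EGFP and DsRed were quantified after 18 hours.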
Each line names hits and unclear results; the compound was inactive in the other large screens. Compounds with a hit are over-represented: about 0.88% of the library has one in this group of screens. Unless noted, calls come from the whole dose curve; as a rule, active = well fitted curve in the direction sought with a large enough effect; inconclusive = small, poorly fitted or top-dose-only effect, or another doubt; inactive = no such curve, though single readings can be large; an effect the other way counts as inactive or inconclusive.

CCOC(=O)c1c(-c2ccccc2)csc1NC(=O)/C(C#N)=C/c1ccc(OC)c(OC)c1	none (no result: MBNL1-CUG inh)
COc1ccc(C(=O)NCC(=O)OCC(=O)N2CCCc3ccccc32)cc1	TRHR enhancer 37
COCCCNC(=O)CCc1c(C)nc2nc(-c3cc(OC)cc(OC)c3)nn2c1C	none (no result: MBNL1-CUG inh, CBFb-RUNX1 inh, IL2 activator)
Cc1cc(N2CCN(c3ccc(C(F)(F)F)cc3[N+](=O)[O-])CC2)c2ccccc2n1	MBNL1-CUG inh inconclusive, TRHR enhancer 34.9 (no result: Epigenetic reg, CBFb-RUNX1 inh)
CC(C)(C)C(=O)NC(=S)NNC(=O)C(c1ccccc1)c1ccccc1	TRHR ag 99.2
COc1ccc(Cl)cc1S(=O)(=O)Nc1cccc(-c2ccc(N3CCCC3)nn2)c1	none (no result: MBNL1-CUG inh, CBFb-RUNX1 inh, IL2 activator)
CCO[C@@H]1OC(C(=O)N2CCN(Cc3ccc4c(c3)OCO4)CC2)=C[C@H](C2CC2)[C@H]1CCCO	none
Cn1nnnc1Sc1ncnc2scc(-c3cccc(Cl)c3)c12	none (no result: MBNL1-CUG inh, Epigenetic reg, CBFb-RUNX1 inh, IL2 activator)
O=C(NCc1ccc2c(c1)CCN2C(=O)c1ccc(F)cc1)c1ccco1	none (no result: MBNL1-CUG inh, CBFb-RUNX1 inh, IL2 activator)
O=C(c1cccc(F)c1)N1CCCc2ccccc21	none (no result: Epigenetic reg, CBFb-RUNX1 inh)
CCOc1ccc(OCC)c(Nc2nc3ccc(Cl)cc3n3cnnc23)c1	Epigenetic reg 22.4µM (no result: MBNL1-CUG inh, CBFb-RUNX1 inh, IL2 activator)
CCO[C@H]1OC(C(=O)N2CCN(Cc3ccc4c(c3)OCO4)CC2)=C[C@@H](C2CCCCC2)[C@@H]1CCCO	TRHR enhancer 38
CC(C)(C)c1ccc(C(=O)NCC(=O)OC(C(=O)Nc2cc(C(F)(F)F)ccc2Cl)c2ccccc2)cc1 (stereo unspecified)	none (no result: MBNL1-CUG inh, Epigenetic reg, CBFb-RUNX1 inh, IL2 activator)
COC(=O)c1ccc(NC(=O)COC(=O)c2nc3nccc(C)n3n2)cc1	Epigenetic reg inconclusive, TRHR enhancer 33
O=C(NCC1CCCO1)c1c[nH]c2ccc(S(=O)(=O)Nc3cccc(C(F)(F)F)c3)cc2c1=O (stereo unspecified)	none (no result: MBNL1-CUG inh, CBFb-RUNX1 inh, IL2 activator)
COc1ccc(N=Cc2sc(O)c3ccccc23)cc1	MBNL1-CUG inh inconclusive, Epigenetic reg 10µM, CBFb-RUNX1 inh inconclusive, IL2 activator inconclusive
COc1cc(/C=C2/SC(=Nc3ccc(O)cc3)NC2=O)cc(OC)c1O	TRHR ag 69.8
CCN(CC)c1nn2c(=O)c(C(=O)NCc3ccc(N(C)C)cc3)cnc2s1	none (no result: MBNL1-CUG inh, CBFb-RUNX1 inh, IL2 activator)
O=C(c1c(F)cccc1F)N1CCCc2ccccc21	TRHR enhancer 32.2 (no result: Epigenetic reg, CBFb-RUNX1 inh)
CC1CCC(N2CC(=O)N(C3CCCC3)C(c3ccc(Cl)cc3)C2=O)CC1 (stereo unspecified)	TRHR enhancer 31 (no result: MBNL1-CUG inh, CBFb-RUNX1 inh, IL2 activator)
Cc1cccc([S+](=O)([O-])NC2CCN(C#N)CC2)c1	none (no result: MBNL1-CUG inh, Epigenetic reg, CBFb-RUNX1 inh, IL2 activator)
COc1ccc2oc(C(=O)OCC(=O)N3C(C)CCCC3C)c(C)c2c1 (stereo unspecified)	TRHR enhancer 32.9 (no result: Epigenetic reg, CBFb-RUNX1 inh)
CCOc1ccc(C(=O)Nc2nc(-c3ccc(Br)cc3)ns2)cc1	none (no result: MBNL1-CUG inh, CBFb-RUNX1 inh, IL2 activator)
Cc1cccc(NC(=O)C2CCN(S(=O)(=O)c3ccc4c(c3)CCCC(=O)N4)CC2)c1	none (no result: MBNL1-CUG inh, CBFb-RUNX1 inh, IL2 activator)
CCCC(=O)NC(c1ccc(OC)cc1)c1ccc2cccnc2c1O (stereo unspecified)	Epigenetic reg 3.5µM
CCCCN(CC)C(=O)Nc1ccc2c(c1)N(C)C(=O)c1ccccc1S2	none (no result: MBNL1-CUG inh, CBFb-RUNX1 inh, IL2 activator)
O=C(NCc1ccccc1)c1nc[nH]c1C(=O)NCc1ccccc1	TRHR enhancer 33
O=C(O)c1cc(S(=O)(=O)Nc2cccc(Cl)c2)ccc1O	none (no result: MBNL1-CUG inh, CBFb-RUNX1 inh, TRHR ag, TRHR enhancer, IL2 activator)
COc1ccc2oc(C(=O)OCC(=O)Nc3ccc(NC(C)=O)cc3)c(C)c2c1	TRHR enhancer 37.9 (no result: MBNL1-CUG inh, Epigenetic reg, CBFb-RUNX1 inh)
O=C(Nc1cccc(Cl)c1)Nn1cnnc1	MBNL1-CUG inh 25µM
COC(=O)[C@H](COC(C)(C)C)NC(=O)O[C@@H]1C(=O)c2cc(OC)ccc2O[C@H]1c1cccc(OC)c1	none (no result: MBNL1-CUG inh, TRHR ag, TRHR enhancer, IL2 activator)
CCC(=O)NC(c1ccccc1OC)c1ccc2cccnc2c1O (stereo unspecified)	Epigenetic reg 3.5µM (no result: CBFb-RUNX1 inh)
CCOC(=O)Nc1ccc2c(C)cc(=O)oc2c1	none
COc1cc(/C=N/NC(=O)CNc2n[nH]c(=O)[nH]c2=O)ccc1O	none
CC1CCC(N2CC(=O)N(C3CCCCC3)C(c3ccc(F)cc3)C2=O)CC1 (stereo unspecified)	none (no result: MBNL1-CUG inh, CBFb-RUNX1 inh, IL2 activator)
Cc1ccc(N2CCN(CCc3nc4cc(NC(=O)c5ccco5)ccc4n3C)CC2)cc1	none

Screening results from PubChem.
